We go through eight compounds from PubChem BioAssay (NCI).

SMILES strings stand for the structures. About 83,000 compounds went through this panel and 20% of them were active in at least one assay; those are over-represented in the sample as a whole.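 Each cell line was grown in a 96-well plate and treated with one concentration of compound for 48 hours. Values below 10 were considered active.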 Values without a mark were called inactive. The source made the active and inactive calls.

What all share (experiment): NCI-60 one-dose screen, 48 h (100 = growth as untreated, 0 = no growth, -100 = all killed)
Common to all, as to details: 10 µM unless noted

Experiment [1] relates to EKVX NSCLC.
The subject of experiment [2] is SN12C renal.
In experiment [3] the test system is UO-31 renal.
Experiment [4] deals with ACHN renal.
The test system of experiment [5] is CAKI-1 renal.
For experiment [6], the system named is A498 renal.
Experiment [7] deals with CCRF-CEM leukemia.
Experiment [8] has as its system MOLT-4 leukemia.
Experiment [9] has as its system SR leukemia.
The test system of experiment [10] is RPMI-8226 leukemia.
Experiment [11] relates to OVCAR-8 ovarian.
The test system of experiment [12] is OVCAR-5 ovarian.
The subject of experiment [13] is OVCAR-4 ovarian.
Experiment [14] concerns SK-OV-3 ovarian.
Experiment [15] has as its system IGROV1 ovarian.
Experiment [16] concerns OVCAR-3 ovarian.
For experiment [17], the system named is HS 578T breast.
In experiment [18] the test system is T-47D breast.
Experiment [19] concerns NCI/ADR-RES ovarian.

Turning to `CC(=O)Oc1ccccc1C(=O)Nc1ccc(C(=O)/C=C/c2cccs2)cc1`, the growth in experiment [1] is 103%; in experiment [2], 104%; in experiment [3] it was 105%; in experiment [4], 112%; in experiment [5], 96.2%; in [6] it was 80.7%. Besides, the growth in experiment [7] was 99.7%; in experiment [8], 104%; in [9] it was 93.9%; in experiment [10], 96.2%; in [11] it was 107%; in [12], 109%. Also, the growth in [13] is 104%; in experiment [14], 132%; in [15], 116%; in experiment [16] it was 122%; in [17], 120%; in [18], 100%.

In the case of `O=C(O)CCCCCN1C(=O)/C(=C/c2ccc(O)c(O)c2)SC1=S`, the growth in experiment [1] was 97%; in experiment [2], 98.5%; in experiment [3], 90.4%; in experiment [4], 109%; in experiment [5] it was 102%; in [6], 101%. Moreover, the growth in experiment [7] is 105%; in [8], 106%; in experiment [9] it was 107%; in experiment [10] it was 111%; in experiment [11] it was 103%; in experiment [12] it was 108%. The growth in experiment [13] was 101%; in experiment [14], 124%; in experiment [15], 106%; in experiment [16], 108%; in [17], 99.6%; in [19] it was 104%. Further, the growth in experiment [18] was 98%.

For the compound `CC(C)(O)c1cncc(-c2ccc3ncnc(N4CCc5cc(F)c(Cl)cc54)c3c2)c1`, the growth was -2.39% (active) in [1]; 18.6% in experiment [2]; 6.25% (active) in [3]; 11.3% in experiment [4]; 10.6% in experiment [5]; -39.6% (active) in experiment [6]. For the same compound, the growth in experiment [7] is 22.2%; in [8], 0.627% (active); in [9] it was 18%; in experiment [10], 6.02% (active); in [11] it was 25.9%; in experiment [12], 25.9%. In addition, the growth was 20.2% in experiment [13]; 1.96% (active) in experiment [14]; -35.7% (active) in experiment [15]; -8.48% (active) in [17]; 31.1% in [19]; 4.63% (active) in [18].

Regarding `O=C(CCN1C(=O)/C(=C/c2ccccc2)SC1=S)N1CCOCC1`, the growth in [1] is 82.3%; in experiment [2], 81.7%; in [3], 72.9%; in experiment [4] it was 67%; in [5], 88.2%; in [6] it was 90.5%. The growth was 49.1% in [7]; 89.4% in experiment [8]; 65.4% in [9]; 67.7% in [10]; 99.6% in [11]; 94.8% in experiment [12]. The growth in [13] was 101%; in [14] it was 98.5%; in [15], 88.5%; in [17], 100%; in [19], 98.8%; in [18] it was 65.7%.

With `CN(C)CCCNc1c2ccccc2nc2c1oc1ccc(Cl)cc12`, the growth in experiment [1] is 43.5%; in [2], 26.6%; in experiment [3], 39.5%; in experiment [4], 17.5%; in experiment [5] it was 21.4%; in [6] it was 7.63% (active). Moreover, the growth was 24.1% in [7]; 3.74% (active) in experiment [8]; -30.8% (active) in experiment [9]; 14.4% in experiment [10]; 25.4% in [11]; 51.6% in experiment [12]. Further, the growth is 50.6% in experiment [13]; 57.6% in experiment [14]; 25.8% in experiment [15]; 63.5% in experiment [16]; 47.7% in experiment [17]; 22% in [19]. In addition, the growth in experiment [18] is 63.7%.

As to `Cc1cccc2sc(/N=C(\N)C(Cl)(Cl)Cl)nc12`, the growth in experiment [1] was 71%; in experiment [2], 110%; in experiment [3], 90.5%; in experiment [4], 98.4%; in experiment [5] it was 85.3%; in experiment [6], 92.7%. Besides, the growth in experiment [7] was 107%; in experiment [8], 103%; in experiment [9], 100%; in [10] it was 105%; in experiment [12] it was 119%; in experiment [13], 97.4%. The growth in experiment [14] is 101%; in [15], 98.3%; in experiment [16] it was 115%; in experiment [17], 97.1%; in [19], 108%; in experiment [18], 74.8%.

Turning to `O=C(CCN1C(=O)/C(=C/c2ccccc2F)SC1=S)N1CCOCC1`, the growth was 86.8% in [1]; 73.9% in experiment [2]; 67.6% in [3]; 62.2% in [4]; 84.7% in [5]; 111% in [6]. Besides, the growth in experiment [7] is 53.3%; in experiment [8] it was 89.9%; in experiment [9], 46.7%; in experiment [10], 59.7%; in [11] it was 99.6%; in [12], 94.2%. Also, the growth is 99.1% in experiment [13]; 135% in [14]; 61.9% in experiment [15]; 99.8% in experiment [16]; 101% in [17]; 99.8% in [19]. In addition, in [18], the growth is 59.3%.

Take `COc1cc(OC)c(C2SCC(=O)N2Nc2ncnc3ccccc23)cc1OC` (configuration not stated): the growth in experiment [1] was 100%; in experiment [2], 103%; in experiment [3], 89.7%; in [4], 106%; in experiment [5], 94%; in experiment [6], 81.8%. Besides, the growth was 107% in experiment [7]; 105% in experiment [8]; 104% in [9]; 115% in experiment [10]; 106% in experiment [11]; 109% in [12]. The growth was 103% in [13]; 127% in experiment [14]; 106% in experiment [15]; 119% in experiment [16]; 112% in [17]; 106% in experiment [18].
